The text below walks through data of PubChem BioAssay (NCI).

Test in all cases: NCI-60 one-dose screen, 48 h (100 = growth as untreated, 0 = no growth, -100 = all killed)
For one assay, the system named is HCT-15 colon. As to conditions: 10 µM.
In a further assay the test system is HT29 colon. As to conditions: 10 µM.
The next assay concerns SNB-19 CNS. As to conditions: 10 µM.
Another assay has as its system U251 CNS. As to conditions: 10 µM.
The test system of the next assay is PC-3 prostate. As to conditions: 10 µM.
For a further assay, the system named is SK-MEL-5 melanoma. As to conditions: 10 µM.
For the next assay, the system named is UACC-62 melanoma. As to conditions: 10 µM unless noted.
The next assay concerns LOX IMVI melanoma. As to conditions: 10 µM.
Another assay has as its system SK-MEL-28 melanoma. As to conditions: 10 µM.
The subject of a further assay is SNB-75 CNS. As to conditions: 10 µM.

About 83,000 compounds went through this panel and 20% of them were active in at least one assay; those are over-represented in the sample as a whole.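 For each line, cells grew in 96-well plates with the test compound present at a single concentration for 48 hours.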 Unmarked numbers belong to inactive results. The source made the active and inactive calls. The calls were made as follows: active = growth percent below 10; inactive = the rest.

Take `Cc1cc(N)ccc1-c1ccc(N)cc1C`: the growth with HCT-15 colon is 97.6%; in the assay on HT29 colon, 102%; in the assay on SNB-19 CNS it was 107%; with U251 CNS, 110%; in the assay on PC-3 prostate, 73.8%; with SK-MEL-5 melanoma, 99.7%. The values for the growth in the assay on UACC-62 melanoma, in the assay on LOX IMVI melanoma and in the assay on SK-MEL-28 melanoma were 104%, 88.2% and 104%, respectively.

In the case of `CCNCCCCNCCCCNCCCCNCCCCNCC`, the growth in the assay on HCT-15 colon is 99.1%; in the assay on HT29 colon, 72.1%; in the assay on SNB-19 CNS, 81.1%; with U251 CNS it was 95.5%; with PC-3 prostate, 84.6%; with SK-MEL-5 melanoma, 73.8%. Further, the growth with UACC-62 melanoma is 72.8%; in the assay with LOX IMVI melanoma, 75.3%.

As to `COc1ccc(C2(O)CCCCC2)cc1`, the growth was 112% with HCT-15 colon; 106% with HT29 colon; 102% in the assay with SNB-19 CNS; 100% in the assay with U251 CNS; 89.7% in the assay with PC-3 prostate; 98.6% in the assay with SK-MEL-5 melanoma. The growth in the assay on UACC-62 melanoma was 94.7%; in the assay on LOX IMVI melanoma, 96.1%; with SK-MEL-28 melanoma, 120%.

As for `Nc1ccccc1SC(CC(=O)c1ccccc1)c1c(Cl)cccc1Cl` (stereo unspecified), the growth was 44.5% in the assay on HCT-15 colon; 42.5% in the assay with HT29 colon; 70.6% with SNB-75 CNS; 27% in the assay with U251 CNS; 81.4% in the assay with SK-MEL-5 melanoma; 73.9% in the assay on UACC-62 melanoma. Further, the growth in the assay on LOX IMVI melanoma was 22.7%; in the assay with SK-MEL-28 melanoma, 90.8%.

Take `CC(=O)Nc1cccc(NC(C)=O)n1`: the growth in the assay on HCT-15 colon is 103%; with HT29 colon, 110%; with SNB-75 CNS it was 106%; in the assay on U251 CNS, 102%; in the assay with SK-MEL-5 melanoma it was 105%; in the assay on UACC-62 melanoma, 97.5%. Besides, the growth with LOX IMVI melanoma is 103%; in the assay on SK-MEL-28 melanoma it was 108%.

Consider `CC(=O)NC(N)=S`, for which the growth is 109% in the assay with HCT-15 colon; 97.7% in the assay with HT29 colon; 101% in the assay on SNB-19 CNS; 105% with U251 CNS; 92.6% in the assay on PC-3 prostate; 107% in the assay on SK-MEL-5 melanoma. Further, the growth was 109% with UACC-62 melanoma and 102% in the assay on LOX IMVI melanoma.

For `Cc1ccc(N)cc1[N+](=O)[O-]`, the growth with HCT-15 colon was 106%; in the assay with HT29 colon it was 123%; in the assay on SNB-19 CNS, 113%; with U251 CNS it was 98.8%; in the assay on PC-3 prostate it was 95.8%; in the assay on SK-MEL-5 melanoma it was 111%. Also, the growth in the assay with UACC-62 melanoma was 105%; in the assay on LOX IMVI melanoma, 101%.

Take `Cc1cc(=O)cc(C)n1-c1ccccc1`: the growth with HCT-15 colon is 104%; in the assay on HT29 colon, 101%; in the assay with SNB-19 CNS, 99.8%; with U251 CNS, 101%; with PC-3 prostate it was 93.6%; with SK-MEL-5 melanoma it was 106%. Moreover, the growth is 99% in the assay on UACC-62 melanoma, 98.9% in the assay on LOX IMVI melanoma and 104% in the assay on SK-MEL-28 melanoma.

For `O=C1NC(=O)C2C(=O)NC(=O)C1C21CCc2ccccc21` (stereo unspecified), the growth in the assay with HCT-15 colon was 105%; with HT29 colon, 123%; in the assay with SNB-75 CNS, 124%; with U251 CNS, 106%; in the assay with PC-3 prostate it was 90.1%; in the assay with UACC-62 melanoma it was 83.6%. Moreover, the growth in the assay on SK-MEL-28 melanoma was 113%.

Take `CCOc1ccc2[nH]c(=S)sc2c1`: the growth was 108% with HCT-15 colon; 92% in the assay with SNB-75 CNS; 103% in the assay on SNB-19 CNS; 106% in the assay with U251 CNS; 101% with PC-3 prostate; 101% with SK-MEL-5 melanoma. Besides, the figures for the growth in the assay with UACC-62 melanoma, with LOX IMVI melanoma and in the assay on SK-MEL-28 melanoma were 104%, 98.6% and 109%, respectively.

As for `O=C(CN1CCNCC1)N1CCOCC1`, the growth in the assay with HCT-15 colon is 104%; in the assay on SNB-75 CNS, 86.9%; with SNB-19 CNS, 102%; with U251 CNS, 106%; in the assay with PC-3 prostate, 100%; with SK-MEL-5 melanoma, 110%. For the same compound, the growth was 106% in the assay with UACC-62 melanoma, 98.4% in the assay with LOX IMVI melanoma and 115% in the assay on SK-MEL-28 melanoma.

Turning to `CCC(C)(O)c1ccc(C)cc1` (stereo unspecified), the growth is 107% in the assay on HCT-15 colon; 91.7% in the assay on SNB-75 CNS; 97.8% in the assay with SNB-19 CNS; 105% with U251 CNS; 99.6% in the assay on PC-3 prostate; 98.5% with SK-MEL-5 melanoma. In addition, the growth in the assay on UACC-62 melanoma is 102%; with LOX IMVI melanoma, 106%; with SK-MEL-28 melanoma, 104%.

Take `O=c1cc(-c2ccccc2)[nH]c2c1CCCC2`: the growth in the assay with HCT-15 colon was 25%; in the assay on SNB-75 CNS it was -7.33% (active); in the assay on SNB-19 CNS it was 39.4%; with U251 CNS it was 27.9%; in the assay with PC-3 prostate it was 28.5%; in the assay with SK-MEL-5 melanoma, 7.3% (active). Moreover, the growth is 35.2% with UACC-62 melanoma, 37.4% in the assay with LOX IMVI melanoma and 52.1% in the assay on SK-MEL-28 melanoma.

Consider `COc1nc(N)nc2c1ncn2C1OC(CO)CC1O` (stereo unspecified), for which the growth with HCT-15 colon was 101%; with SNB-75 CNS, 89.7%; in the assay on SNB-19 CNS, 103%; in the assay with U251 CNS it was 112%; in the assay with PC-3 prostate, 99.2%; in the assay with SK-MEL-5 melanoma, 105%. The values for the growth with UACC-62 melanoma, with LOX IMVI melanoma and in the assay with SK-MEL-28 melanoma were 100%, 107% and 108%, respectively.

As to `CCN(CC)CCCC(C)Nc1ccnc(/C=C/c2ccc(Cl)cc2)c1` (stereo unspecified), the growth was -33.4% (active) in the assay with HCT-15 colon; -49.3% (active) in the assay with SNB-75 CNS; 53.6% in the assay with SNB-19 CNS; -58.1% (active) with U251 CNS; 45.5% in the assay on PC-3 prostate; -96.7% (active) in the assay on SK-MEL-5 melanoma. Also, the growth with UACC-62 melanoma was -55.8% (active); in the assay with LOX IMVI melanoma, -71.2% (active); in the assay on SK-MEL-28 melanoma it was -87.5% (active).

For `Oc1ccccc1-c1nnco1`, the growth in the assay with HCT-15 colon is 100%; in the assay on SNB-75 CNS it was 45.5%; in the assay on SNB-19 CNS, 93.2%; in the assay on U251 CNS, 82.9%; with PC-3 prostate, 91.8%; with SK-MEL-5 melanoma, 102%. The growth with UACC-62 melanoma is 89.9%; in the assay on LOX IMVI melanoma, 87.7%; in the assay with SK-MEL-28 melanoma, 101%.

For the compound `O=[N+]([O-])c1ccc(Sc2ccncn2)c([N+](=O)[O-])c1`, the growth in the assay with HCT-15 colon was 85.3%; in the assay on SNB-75 CNS, 81.8%; with SNB-19 CNS, 106%; with U251 CNS it was 106%; with PC-3 prostate it was 71.9%; in the assay on SK-MEL-5 melanoma, 93.1%. Moreover, the growth was 74.1% in the assay with UACC-62 melanoma, 4.84% (active) in the assay with LOX IMVI melanoma and 96.1% in the assay with SK-MEL-28 melanoma.

As to `Cc1nc2c(ccc3ccccc32)s1`, the growth in the assay on HCT-15 colon was 110%; with SNB-75 CNS it was 108%; in the assay with SNB-19 CNS it was 107%; in the assay with U251 CNS it was 99.3%; in the assay on PC-3 prostate it was 99.7%; with SK-MEL-5 melanoma, 112%. In addition, the results for the growth in the assay with UACC-62 melanoma, in the assay on LOX IMVI melanoma and with SK-MEL-28 melanoma were 107%, 98.4% and 105%, respectively.

Turning to `CCOC(=O)C1=C(C)NC(=O)NC1c1cccs1` (stereo unspecified), the growth in the assay on HCT-15 colon is 103%; with SNB-75 CNS, 103%; in the assay with SNB-19 CNS, 113%; with U251 CNS it was 109%; in the assay on PC-3 prostate, 102%; with SK-MEL-5 melanoma, 104%. Besides, the growth with UACC-62 melanoma was 115%; in the assay with LOX IMVI melanoma it was 101%; in the assay with SK-MEL-28 melanoma it was 106%.

Take `O=c1cc(-c2ccccc2)oc2c1ccc1ccccc12`: the growth with HCT-15 colon was 97.7%; in the assay on SNB-75 CNS it was 71.4%; in the assay with SNB-19 CNS, 75.5%; in the assay with U251 CNS, 83.8%; with PC-3 prostate, 84%; in the assay on SK-MEL-5 melanoma, 79.6%. Besides, the growth in the assay with UACC-62 melanoma was 85.6%; with LOX IMVI melanoma, 89.3%; with SK-MEL-28 melanoma, 99.3%.

In the case of `CCCC(=O)Nc1ccc2c(c1)CN1C(=O)c3ccccc3C1=N2`, the growth in the assay on HCT-15 colon is 98.3%; in the assay on SNB-75 CNS, 104%; in the assay with SNB-19 CNS, 110%; in the assay on U251 CNS, 98.6%; with PC-3 prostate it was 98.6%; in the assay with SK-MEL-5 melanoma, 98.5%. For the same compound, the growth is 100% in the assay on UACC-62 melanoma, 105% with LOX IMVI melanoma and 111% with SK-MEL-28 melanoma.

For `NC(=S)NN=C1CCCC1`, the growth in the assay on HCT-15 colon was 77.9%; in the assay on SNB-75 CNS, 99.3%; with SNB-19 CNS, 105%; in the assay with U251 CNS, 73.2%; with PC-3 prostate, 89.9%; with SK-MEL-5 melanoma, 97.8%. Moreover, the growth with UACC-62 melanoma was 103%; in the assay with LOX IMVI melanoma, 88.6%; in the assay with SK-MEL-28 melanoma it was 101%.
